Measurements published in the supplement of paper PMC11732987, “Enantioselective OTUD7B fragment discovery through chemoproteomics screening and high-throughput optimisation” (Communications Chemistry, 2025).

Columns and labels:
Test in all cases: log2 ratio of Biotin-Ahx-Ub-VS probe labelling (fragment/DMSO); higher = less target engagement (more negative = stronger competition), active = hit call of the paper (q ≤ 0.05, log2 ratio ≤ -1)
Details in all cases: compound concentration: 200 uM; treatment time: 3 h
[1] = biological target: T1, USP19 (UniProt O94966)
T1 sequence (whole entry): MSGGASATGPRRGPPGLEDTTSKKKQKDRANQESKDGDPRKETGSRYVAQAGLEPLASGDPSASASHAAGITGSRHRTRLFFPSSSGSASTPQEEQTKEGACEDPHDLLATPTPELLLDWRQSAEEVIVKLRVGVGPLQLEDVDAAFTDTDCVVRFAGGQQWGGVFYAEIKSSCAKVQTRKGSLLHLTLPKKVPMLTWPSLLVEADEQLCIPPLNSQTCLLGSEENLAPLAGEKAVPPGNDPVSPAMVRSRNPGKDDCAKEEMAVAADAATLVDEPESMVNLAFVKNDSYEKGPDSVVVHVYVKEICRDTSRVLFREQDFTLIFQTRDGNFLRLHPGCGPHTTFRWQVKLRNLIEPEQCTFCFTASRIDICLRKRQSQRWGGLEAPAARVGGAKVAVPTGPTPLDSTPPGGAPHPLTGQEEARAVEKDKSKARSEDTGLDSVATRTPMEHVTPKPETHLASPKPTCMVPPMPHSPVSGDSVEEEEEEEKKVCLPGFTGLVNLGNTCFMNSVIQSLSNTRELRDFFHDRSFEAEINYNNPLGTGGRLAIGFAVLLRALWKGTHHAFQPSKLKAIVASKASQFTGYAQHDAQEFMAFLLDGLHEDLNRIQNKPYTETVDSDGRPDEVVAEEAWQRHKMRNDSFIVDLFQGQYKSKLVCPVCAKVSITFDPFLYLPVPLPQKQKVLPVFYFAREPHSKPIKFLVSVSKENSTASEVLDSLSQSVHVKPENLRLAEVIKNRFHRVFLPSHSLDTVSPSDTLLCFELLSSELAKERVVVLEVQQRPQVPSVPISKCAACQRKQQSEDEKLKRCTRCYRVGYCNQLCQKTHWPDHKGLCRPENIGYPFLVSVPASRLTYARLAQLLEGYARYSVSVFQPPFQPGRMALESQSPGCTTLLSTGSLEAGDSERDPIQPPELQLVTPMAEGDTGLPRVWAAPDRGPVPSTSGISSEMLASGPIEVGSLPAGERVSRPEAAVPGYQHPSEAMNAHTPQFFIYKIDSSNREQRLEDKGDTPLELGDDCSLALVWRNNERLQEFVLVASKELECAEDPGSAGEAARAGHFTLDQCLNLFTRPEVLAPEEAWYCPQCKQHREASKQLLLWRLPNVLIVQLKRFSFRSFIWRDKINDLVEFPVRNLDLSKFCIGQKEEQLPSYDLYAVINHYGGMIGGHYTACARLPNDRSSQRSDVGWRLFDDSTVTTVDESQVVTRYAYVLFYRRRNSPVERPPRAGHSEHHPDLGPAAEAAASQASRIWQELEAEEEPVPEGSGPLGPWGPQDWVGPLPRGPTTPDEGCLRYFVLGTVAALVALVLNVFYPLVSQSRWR
Procedure, shortened: (§1)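 Labelled DUBs from HEK293T lysate were NeutrAvidin-enriched, digested with LysC and trypsin, and run by diaPASEF LC-MS/MS. Before that, each 495 µg sample in Tris/CHAPS/IGEPAL buffer with protease inhibitors was treated in triplicate with fragment at 200 µM or vehicle for 3 h, then with Biotin-Ahx-Ub-VS at 0.5 µM final for 1 h. Values are average log2 ratios of fragment over vehicle by unpaired t-test, based on global-median-normalised Spectronaut label-free quantities from proteins with ≥2 unique peptides.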

[2] = biological target: T2, USP22 (UniProt Q9UPT9)
T2 sequence (whole entry): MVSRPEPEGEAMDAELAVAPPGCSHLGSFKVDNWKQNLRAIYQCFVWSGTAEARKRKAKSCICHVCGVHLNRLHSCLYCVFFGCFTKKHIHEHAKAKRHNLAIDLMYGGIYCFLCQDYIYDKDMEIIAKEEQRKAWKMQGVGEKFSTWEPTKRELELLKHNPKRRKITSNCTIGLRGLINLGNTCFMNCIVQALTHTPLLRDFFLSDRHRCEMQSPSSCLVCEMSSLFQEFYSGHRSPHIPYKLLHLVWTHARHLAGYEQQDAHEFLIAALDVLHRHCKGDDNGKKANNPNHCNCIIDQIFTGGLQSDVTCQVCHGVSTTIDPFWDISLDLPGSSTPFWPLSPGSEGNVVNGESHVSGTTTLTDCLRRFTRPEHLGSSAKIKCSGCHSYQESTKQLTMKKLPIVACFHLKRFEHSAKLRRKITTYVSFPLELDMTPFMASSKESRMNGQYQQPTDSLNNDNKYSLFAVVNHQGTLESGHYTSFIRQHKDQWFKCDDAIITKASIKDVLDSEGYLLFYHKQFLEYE
Procedure, shortened: as §1

[3] = biological target: USP24 (UniProt Q9UPU5)
Procedure, shortened: as §1

[4] = biological target: T3, USP25 (UniProt Q9UHP3)
T3 sequence (whole entry): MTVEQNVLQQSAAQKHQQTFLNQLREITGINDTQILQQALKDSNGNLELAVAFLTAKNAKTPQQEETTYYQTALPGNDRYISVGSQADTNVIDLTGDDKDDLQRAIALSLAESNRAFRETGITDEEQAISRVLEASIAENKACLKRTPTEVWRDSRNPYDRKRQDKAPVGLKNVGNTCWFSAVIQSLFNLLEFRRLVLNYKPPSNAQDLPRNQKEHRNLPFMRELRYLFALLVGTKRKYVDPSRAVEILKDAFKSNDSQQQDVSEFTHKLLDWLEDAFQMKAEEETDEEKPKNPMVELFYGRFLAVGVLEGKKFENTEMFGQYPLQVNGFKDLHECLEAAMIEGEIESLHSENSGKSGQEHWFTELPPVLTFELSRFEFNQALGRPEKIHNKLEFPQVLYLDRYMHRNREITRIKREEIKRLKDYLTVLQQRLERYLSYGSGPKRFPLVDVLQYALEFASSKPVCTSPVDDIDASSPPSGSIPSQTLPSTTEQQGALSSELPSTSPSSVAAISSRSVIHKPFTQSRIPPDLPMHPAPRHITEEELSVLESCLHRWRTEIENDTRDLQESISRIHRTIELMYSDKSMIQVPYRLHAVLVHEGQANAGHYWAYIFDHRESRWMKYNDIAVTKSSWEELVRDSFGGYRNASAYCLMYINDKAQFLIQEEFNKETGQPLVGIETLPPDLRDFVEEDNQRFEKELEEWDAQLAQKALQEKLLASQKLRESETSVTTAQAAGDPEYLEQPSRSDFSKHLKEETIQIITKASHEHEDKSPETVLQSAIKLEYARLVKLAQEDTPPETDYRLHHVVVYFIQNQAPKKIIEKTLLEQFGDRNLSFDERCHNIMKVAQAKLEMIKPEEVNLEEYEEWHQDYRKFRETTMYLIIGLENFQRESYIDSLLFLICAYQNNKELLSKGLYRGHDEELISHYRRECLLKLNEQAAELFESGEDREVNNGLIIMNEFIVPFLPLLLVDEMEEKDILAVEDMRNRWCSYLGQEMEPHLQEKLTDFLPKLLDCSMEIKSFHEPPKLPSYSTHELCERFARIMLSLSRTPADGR
Procedure, shortened: as §1

[5] = biological target: T4, USP28 (UniProt Q96RU2)
T4 sequence (whole entry): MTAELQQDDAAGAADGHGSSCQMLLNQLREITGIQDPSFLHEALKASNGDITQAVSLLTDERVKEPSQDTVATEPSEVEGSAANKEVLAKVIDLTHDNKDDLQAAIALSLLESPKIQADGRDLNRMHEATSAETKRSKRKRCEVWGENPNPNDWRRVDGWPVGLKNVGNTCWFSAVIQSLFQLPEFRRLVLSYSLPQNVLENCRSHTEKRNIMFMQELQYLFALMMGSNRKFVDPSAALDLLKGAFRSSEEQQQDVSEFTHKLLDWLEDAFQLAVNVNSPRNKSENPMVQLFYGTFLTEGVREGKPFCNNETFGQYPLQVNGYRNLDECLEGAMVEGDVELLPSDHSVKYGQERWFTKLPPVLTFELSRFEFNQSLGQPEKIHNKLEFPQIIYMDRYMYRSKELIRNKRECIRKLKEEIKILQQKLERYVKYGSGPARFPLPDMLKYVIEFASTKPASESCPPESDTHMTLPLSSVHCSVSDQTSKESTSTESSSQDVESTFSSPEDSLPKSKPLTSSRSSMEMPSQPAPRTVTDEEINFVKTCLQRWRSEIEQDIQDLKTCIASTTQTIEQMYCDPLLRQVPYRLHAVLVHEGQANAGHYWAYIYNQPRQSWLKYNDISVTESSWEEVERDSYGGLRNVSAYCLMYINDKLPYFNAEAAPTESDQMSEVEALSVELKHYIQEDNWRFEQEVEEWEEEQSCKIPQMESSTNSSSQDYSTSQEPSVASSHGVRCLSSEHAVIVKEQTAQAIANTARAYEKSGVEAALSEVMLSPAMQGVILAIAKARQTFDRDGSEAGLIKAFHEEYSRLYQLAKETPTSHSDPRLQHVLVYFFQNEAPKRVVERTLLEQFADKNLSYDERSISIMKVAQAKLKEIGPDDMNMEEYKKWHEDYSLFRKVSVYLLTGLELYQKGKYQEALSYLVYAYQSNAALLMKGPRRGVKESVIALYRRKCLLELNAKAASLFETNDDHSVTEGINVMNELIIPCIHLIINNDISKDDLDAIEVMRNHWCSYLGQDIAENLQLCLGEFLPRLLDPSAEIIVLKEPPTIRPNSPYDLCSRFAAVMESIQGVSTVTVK
Procedure, shortened: as §1

Measured: log2 ratio of Biotin-Ahx-Ub-VS probe labelling

USP24, sequence (Q9UPU5 whole entry): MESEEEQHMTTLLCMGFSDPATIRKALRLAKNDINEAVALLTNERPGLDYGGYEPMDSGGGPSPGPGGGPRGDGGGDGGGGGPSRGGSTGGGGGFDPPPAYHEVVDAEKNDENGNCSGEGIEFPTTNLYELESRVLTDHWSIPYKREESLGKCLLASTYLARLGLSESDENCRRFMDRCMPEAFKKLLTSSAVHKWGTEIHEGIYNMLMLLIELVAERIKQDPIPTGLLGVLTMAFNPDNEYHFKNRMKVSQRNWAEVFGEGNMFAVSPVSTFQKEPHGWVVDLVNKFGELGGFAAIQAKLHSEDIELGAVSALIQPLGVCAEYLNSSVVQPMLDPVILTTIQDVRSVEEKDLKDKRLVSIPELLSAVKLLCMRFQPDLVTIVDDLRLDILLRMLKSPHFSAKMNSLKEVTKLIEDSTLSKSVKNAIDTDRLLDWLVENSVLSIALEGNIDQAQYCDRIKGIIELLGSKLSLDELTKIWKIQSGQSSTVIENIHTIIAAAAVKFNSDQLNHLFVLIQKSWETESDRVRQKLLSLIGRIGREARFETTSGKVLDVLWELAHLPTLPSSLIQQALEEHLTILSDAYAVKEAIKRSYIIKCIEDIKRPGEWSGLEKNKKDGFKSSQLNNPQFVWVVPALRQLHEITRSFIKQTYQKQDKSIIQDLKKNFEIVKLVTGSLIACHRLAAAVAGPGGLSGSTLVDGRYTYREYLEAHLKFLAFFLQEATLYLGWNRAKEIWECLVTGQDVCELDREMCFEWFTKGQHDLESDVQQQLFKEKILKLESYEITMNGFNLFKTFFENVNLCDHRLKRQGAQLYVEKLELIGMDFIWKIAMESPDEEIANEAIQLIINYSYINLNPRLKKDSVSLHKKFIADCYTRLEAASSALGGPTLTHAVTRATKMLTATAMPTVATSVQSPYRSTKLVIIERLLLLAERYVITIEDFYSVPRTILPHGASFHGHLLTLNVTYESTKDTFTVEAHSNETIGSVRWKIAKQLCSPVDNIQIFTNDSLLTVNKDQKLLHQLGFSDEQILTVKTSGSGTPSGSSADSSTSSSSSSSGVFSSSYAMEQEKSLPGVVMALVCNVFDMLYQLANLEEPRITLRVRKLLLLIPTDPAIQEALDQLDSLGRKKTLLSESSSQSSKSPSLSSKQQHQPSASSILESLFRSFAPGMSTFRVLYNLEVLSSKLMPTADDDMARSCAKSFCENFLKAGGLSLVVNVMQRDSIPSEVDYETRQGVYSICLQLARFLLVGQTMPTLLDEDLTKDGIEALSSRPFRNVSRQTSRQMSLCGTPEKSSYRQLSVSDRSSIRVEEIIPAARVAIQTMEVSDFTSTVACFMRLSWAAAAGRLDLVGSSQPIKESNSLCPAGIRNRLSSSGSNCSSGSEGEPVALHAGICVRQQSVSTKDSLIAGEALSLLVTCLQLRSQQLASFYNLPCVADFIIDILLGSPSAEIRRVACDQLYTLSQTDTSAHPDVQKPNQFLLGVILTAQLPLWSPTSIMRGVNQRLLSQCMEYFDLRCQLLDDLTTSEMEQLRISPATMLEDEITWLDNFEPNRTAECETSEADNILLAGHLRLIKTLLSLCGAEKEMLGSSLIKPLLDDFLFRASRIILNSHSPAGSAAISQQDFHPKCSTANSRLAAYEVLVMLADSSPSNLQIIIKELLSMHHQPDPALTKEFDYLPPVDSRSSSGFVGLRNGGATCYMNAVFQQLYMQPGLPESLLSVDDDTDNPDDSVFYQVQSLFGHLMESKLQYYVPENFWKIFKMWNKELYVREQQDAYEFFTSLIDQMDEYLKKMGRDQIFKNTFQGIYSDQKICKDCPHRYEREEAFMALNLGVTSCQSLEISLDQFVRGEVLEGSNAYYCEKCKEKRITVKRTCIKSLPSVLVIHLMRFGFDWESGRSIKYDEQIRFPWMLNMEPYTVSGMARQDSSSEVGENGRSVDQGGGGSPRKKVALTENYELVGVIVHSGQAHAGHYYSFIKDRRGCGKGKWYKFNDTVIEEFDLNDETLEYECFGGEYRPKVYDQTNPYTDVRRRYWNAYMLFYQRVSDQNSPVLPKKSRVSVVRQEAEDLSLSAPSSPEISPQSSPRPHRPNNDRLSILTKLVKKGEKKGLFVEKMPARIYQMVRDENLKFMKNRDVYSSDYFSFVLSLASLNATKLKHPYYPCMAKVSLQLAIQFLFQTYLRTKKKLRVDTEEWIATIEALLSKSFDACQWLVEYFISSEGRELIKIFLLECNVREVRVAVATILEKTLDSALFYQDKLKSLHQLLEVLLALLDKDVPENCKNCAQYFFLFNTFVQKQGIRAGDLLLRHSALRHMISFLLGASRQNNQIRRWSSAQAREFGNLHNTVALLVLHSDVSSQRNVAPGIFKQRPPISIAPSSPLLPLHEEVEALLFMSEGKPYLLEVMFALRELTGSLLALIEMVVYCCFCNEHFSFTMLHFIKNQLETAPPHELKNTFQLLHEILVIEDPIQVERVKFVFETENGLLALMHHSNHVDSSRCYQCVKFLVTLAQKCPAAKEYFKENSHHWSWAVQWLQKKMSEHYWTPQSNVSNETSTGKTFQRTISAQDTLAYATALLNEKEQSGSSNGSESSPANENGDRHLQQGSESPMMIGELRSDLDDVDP

CCCn1nccc1NC(=O)CCl
inactive: [1] -0.237 | [2] 0.165 | [3] -0.693 | [4] -0.184 | [5] -0.445
